# Rango complex inh – inhibitors of Rango-importin beta complex formation; 340,000 compounds, 0.031% hits; Potency, µM (doses to about 92.2 µM), for the others: at the top dose inhibition of complex formation; Q14974; Rango CFP/YFP FRET sensor + importin beta, 45 min;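 further: 0% = DMSO wells and 100% = buffer wells lacking importin beta; nearly all actives have a fitted effect of over 15% in size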
# Target sequence (Q14974 whole entry, looked up): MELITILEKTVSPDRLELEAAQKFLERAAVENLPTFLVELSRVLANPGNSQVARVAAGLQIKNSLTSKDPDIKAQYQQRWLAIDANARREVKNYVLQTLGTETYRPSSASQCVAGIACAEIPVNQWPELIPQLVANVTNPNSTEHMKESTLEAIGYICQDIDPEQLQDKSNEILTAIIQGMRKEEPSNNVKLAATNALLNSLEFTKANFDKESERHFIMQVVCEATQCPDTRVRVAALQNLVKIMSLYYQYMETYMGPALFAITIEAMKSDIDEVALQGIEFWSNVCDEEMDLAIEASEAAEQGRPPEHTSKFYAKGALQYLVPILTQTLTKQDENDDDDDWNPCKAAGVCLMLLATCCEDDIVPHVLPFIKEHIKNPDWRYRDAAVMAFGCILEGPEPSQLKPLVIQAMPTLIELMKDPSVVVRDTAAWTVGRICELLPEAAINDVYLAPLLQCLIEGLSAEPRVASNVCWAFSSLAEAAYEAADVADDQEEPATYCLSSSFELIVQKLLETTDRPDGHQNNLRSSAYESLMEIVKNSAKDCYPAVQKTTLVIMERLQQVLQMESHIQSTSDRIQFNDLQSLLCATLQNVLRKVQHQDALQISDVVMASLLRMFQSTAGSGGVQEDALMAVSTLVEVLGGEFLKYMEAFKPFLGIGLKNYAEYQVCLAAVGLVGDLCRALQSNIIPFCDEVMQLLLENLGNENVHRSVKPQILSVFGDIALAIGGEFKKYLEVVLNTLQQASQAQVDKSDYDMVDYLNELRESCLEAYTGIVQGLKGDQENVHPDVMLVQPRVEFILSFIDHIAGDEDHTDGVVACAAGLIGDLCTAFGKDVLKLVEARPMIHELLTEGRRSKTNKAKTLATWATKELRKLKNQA
#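 FRET biosensor (snurportin 1 IBB flanked by EYFP and cerulean), 50 nM, with compound 5 min, then 0.125 microM importin beta in PBS, 1 mM DTT, 0.02% Tween-20, 0.1% BSA. CFP/YFP ratio read after 45 min at room temperature; pre-read flags interference.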
# Luc counter – counter-screen: inhibitors of Kinase-Glo firefly luciferase; Kinase-Glo luciferase, ATP luminescence, 8 min; 200,000 compounds, 0.28% hits; Q27757; Potency, µM (doses to about 38.3 µM), inactives show at the highest dose activity change, negative = inhibition, usual class: inhibitors; active means well fitted curve in the direction sought with a large enough effect; inconclusive means small, poorly fitted or top-dose-only effect, or another doubt; inactive means no such curve, though single readings can be large; an effect the other way counts as inactive or inconclusive; further: on the % scale 0 is the no-effect control and ±100 the full control effect; nearly all actives have a fitted effect of over 60% in size
#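 Light output from Kinase-Glo luciferase with luciferin and 10 uM ATP in 50 mM imidazole pH 7.2, KCl, MgCl2, Tween 20, BSA; compound pin-delivered, 8-min ambient incubation, then luminescence read.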
# Chronic BCR inh – inhibitors of chronic active B-cell receptor signaling; Potency, µM (titrated, usually from 46.1 µM), inactives show at the highest dose activity change, negative = inhibition, hits mostly inhibitors; 340,000 compounds, 0.05% hits; AID 493014; ABC-DLBCL IkBa-CBG/CBR reporter, luminescence ratio, 4 h; active means well fitted inhibition curve with a large enough effect in the signal ratio, with a control signal flat, not every such curve was filed as active; inconclusive means small, poorly fitted or top-dose-only effect, or effect the other way, or a change in a side signal; the % refers to the signal ratio;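 further: plate controls were basal doxycycline-induced cells for no effect and cells given 10 µM MG132 for full effect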
#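 Cell line TMD8 (human ABC DLBCL), stably expressing tet-inducible CBG68-IkBa fusion and CBR; IMDM/0.5% FBS; cpd up to 46 uM; dox induction, 4 h, 37C/5% CO2; dual luminescence; green/red ratio; MG132 control.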
# LMNA splice mod – modulators of lamin A splicing. HeLa LMNA splicing GFP/RFP minigene ratio, 48 h. Potency, µM (top dose mostly 46.1 µM), for inactives: top-dose ratio change, negative = inhibition, hits mostly inhibitors. 200,000 compounds, 0.01% hits. AID 1487; active means well fitted inhibition curve with a large enough effect in the signal ratio, with a control signal flat, not every such curve was filed as active; inconclusive means small, poorly fitted or top-dose-only effect, or effect the other way, or a change in a side signal; the % refers to the signal ratio; further: on the % scale 0 is the no-effect control and ±100 the full control effect
#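 S3 HeLa stable clones carrying a lamin A-EGFP splicing minigene plus DsRed2 were seeded at 600 cells/well in Opti-MEM with 2% FBS, pin-dosed and incubated 48 h at 37°C. Acumen cytometry (488 nm) gave the GFP/RFP total-intensity ratio.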
# Rango release inh – inhibitors of RanGTP-induced Rango-importin beta complex dissociation. O95149+P62826. Biochemical FRET Rango-importin beta, RanGTP-induced dissociation. Potency, µM (doses to about 46.1 µM), inactives show at the top dose activity change, negative = inhibition. 340,000 compounds, 0.071% hits; further: % of control where 0% means no effect; nearly all actives have a fitted effect of over 45% in size
#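 FRET read at 45 min, room temperature: inhibitors block the CFP/YFP signal rise when RanGTP (0.6 uM Ran, 2 mM GTP, 0.2 uM RCC1) frees Rango (0.1 uM) from importin beta (0.25 uM). Pre-read after 5 min compound exposure flags interference.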
# Tb PFK inh-1 – inhibitors of T. brucei phosphofructokinase | O15648 | T. brucei PFK, ADP-Glo luminescence | Potency, µM (doses to about 57.5 µM), for inactives: at the top dose activity, negative = inhibition, most hits filed as inhibitors | 330,000 compounds, 0.17% hits | AID 485367; active means well fitted curve in the direction sought with a large enough effect; inconclusive means small, poorly fitted or top-dose-only effect, or another doubt; inactive means no such curve, though single readings can be large; an effect the other way counts as inactive or inconclusive;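 further: 0% = uninhibited 1x PFK enzyme wells and -100% = no-enzyme wells; nearly all actives have a fitted effect of over 60% in size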
#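 1.25 nM PFK with 0.5 mM F6P and 0.1 mM ATP in 0.1 M TEA pH 8.0, 5 mM MgCl2, incubated 45 min at room temperature; ADP measured by ADP-Glo luminescence; compounds titrated up to 57 uM.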
# Tb PFK KinaseGlo – Tb phosphofructokinase inhibition, orthogonal luminescence; Tb PFK enzyme, ATP depletion, Kinase-Glo Plus luminescence; shares compounds with Tb PFK inh-1; 1,100 compounds, 47% hits; Potency, µM (doses to about 57.5 µM), for inactives: top-dose inhibition; AID 504636; further: nearly all actives have a fitted effect of over 60% in size
# Tb PFK inh-2 – T. brucei PFK enzyme inhibition, hit validation. shares compounds with Tb PFK inh-1. Potency, µM (top dose mostly 57.5 µM), for inactives: top-dose activity change, negative = inhibition, most hits filed as inhibitors. 1,100 compounds, 41% hits. AID 504637. purified T. brucei PFK, ADP-Glo luminescence, 45 min; active means well fitted curve in the direction sought with a large enough effect; inconclusive means small, poorly fitted or top-dose-only effect, or another doubt; inactive means no such curve, though single readings can be large; an effect the other way counts as inactive or inconclusive;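 further: plate controls were full PFK enzyme control for no effect and no enzyme control for full effect; nearly all actives have a fitted effect of over 60% in size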
# * hit, by the source's call; ? = inconclusive; · = no result shown; [ ] = another dose, or the depositor's remark. Hits are enriched below; roughly 0.44% of the tested compounds scored in any of these assays. Unless noted, the call rests on the fitted dose curve. Potency means the concentration at half of the fitted maximal effect.
SMILES,Rango complex inh,Luc counter,Chronic BCR inh,LMNA splice mod,Rango release inh,Tb PFK inh-1,Tb PFK KinaseGlo,Tb PFK inh-2
CS(=O)(=O)NN1C(=O)c2ccccc2NC1c1cc2ccccc2nc1Cl (centres undefined),5.0%,2.7%,1.0%,-20.3%,-17.6%,21.3µM*,9.53µM*,23.9µM*
CC(=O)Nc1cc(C(=O)CSc2nnc(C3CC3)n2C2CC2)ccc1O,-1.2%,·,2.9%,·,26.9%,?,?,?
Cc1c(Br)c([N+](=O)[O-])nn1CC(=O)Nc1ccc(Cc2ccncc2)cc1,-0.6%,-1.8%,?,?,22.8%,13.5µM*,13.5µM*,21.3µM*
Cc1cc(OCC(=O)Nc2ccc(S(=O)(=O)N3CCN(C)CC3)cc2)ccc1Cl,-2.9%,1.0%,-2.5%,?,9.2%,26.9µM*,?,?
COCCNC(=O)CN1C(=O)C(C)N=C(c2ccccc2)c2cc(Cl)ccc21 (centres undefined),7.4%,·,2.1%,·,-3.5%,4.2%,·,·
COc1ccc(Cc2nccc3cc(OC)c(OC)cc23)cc1OC,4.4%,1.2%,?,?,-10.7%,-1.3%,·,·
Fc1ccc(Oc2nc(-c3ccccn3)nc3ccccc23)cc1,3.2%,·,?,?,-1.3%,1.3%,·,·
Cc1cccc(NC(=O)CSc2nnc([C@@H](N)Cc3c[nH]c4ccccc34)o2)c1C,-0.9%,1.3%,-3.1%,6.8%,-13.1%,-1.6%,·,·
COc1ccc(CN2C(=O)CC(=O)NC2=O)cc1,0.4%,·,4.7%,5.3%,-3.3%,-7.7%,·,·
Cc1cc(C)nc(N2Cc3ccccc3C2=N)n1,-1.0%,4.7%,-1.7%,?,11.4%,0.5%,·,·
CCCCC1(CC)COP(=O)(OCC(Cl)(Cl)Cl)OC1 (centres undefined),3.0%,·,·,·,14.2%,·,·,·
C=CCN1C(=O)/C(=C2/Sc3ccccc3N2CCCS(=O)(=O)O)SC1=S,?,1.7%,0.8%,-3.0%,?,?,-29.3%,?
Cc1cc(C)c2c(=O)n(CC(=O)Nc3ccc(Br)c(C)c3)sc2n1,1.0%,·,-2.7%,·,0.9%,13.5µM*,2.69µM*,3.01µM*
Cn1cccc1/C=C1/SC(=S)N(CC(=O)O)C1=O,?,0.8%,4.2%,·,?,?,-27.7%,?
COC(=O)C1=C(c2ccccc2)C[C@@H]2CC[C@H]1N2C,1.4%,·,?,·,2.7%,-0.2%,·,·
CC(=O)c1ccc(NC(=O)N2CCN(c3cccc(Cl)c3)CC2)cc1,1.7%,-0.7%,?,3.0%,8.0%,21.3µM*,21.3µM*,?
O=C(CC1SC(=O)N(c2ccccc2)C1=O)Nc1ccc(Br)cc1 (centres undefined),0.1%,·,?,·,0.9%,19µM*,?,?
CCC1CCCCN1Cc1ccc(CNS(=O)(=O)c2ccc3c(c2)oc(=O)n3C)o1 (centres undefined),3.0%,2.3%,?,7.3%,0.5%,-1.2%,·,·
Cc1cc(NC(=O)CSc2nnc(C3CC3)n2N)no1,?,-2.2%,-5.7%,-3.3%,-0.2%,-1.8%,·,·
Oc1ccc(O)c(Cc2nc3ccccc3s2)c1,0.4%,-4.2%,?,?,-8.9%,30.1µM*,23.9µM*,?
Cc1ccccc1N(CC(=O)NC1CCCC1)C(=O)c1csnn1,5.5%,0.8%,1.4%,1.5%[46 µM],-16.8%,-0.6%,·,·
O=C1/C(=C\c2cc3c(cc2Cl)OCO3)N2CCC1CC2,1.7%,-7.3%,-10.6%,-12.8%,14.4%,-5.5%,·,·
O=c1c(O)c(-c2cc(O)c(O)c(O)c2)oc2cc(O)cc(O)c12,-0.3%,-3.5%,1.4%,?,-16.9%,8.49µM*,1.9µM*,3.79µM*
Cc1ccc2c(c1)N(C(C)C(=O)N1CCC3(CC1)OCCO3)C(=O)CO2 (centres undefined),2.6%,·,6.0%,·,1.3%,0.0%,·,·
CN1CCN(S(=O)(=O)c2ccc(Cl)nc2)CC1,-3.1%,0.7%,5.6%,-2.6%,0.4%,4.2%,·,·
SMILES,Rango complex inh,Luc counter,Chronic BCR inh,LMNA splice mod,Rango release inh,Tb PFK inh-1,Tb PFK KinaseGlo,Tb PFK inh-2
Oc1c(Cl)cccc1Cc1cc(Cl)cc(Cl)c1O,-1.0%,·,·,·,3.1%,·,·,·
Cc1c(Br)c([N+](=O)[O-])nn1CC(=O)Nc1ccc2nc3n(c(=O)c2c1)CCCC3,-2.8%,·,?,·,5.5%,?,23.9µM*,?
CNc1cc(Cl)c2nonc2c1[N+](=O)[O-],0.2%,-2.4%,?,?,11.8%,-28.2%,·,·
O=[N+]([O-])c1cccc(CN2CCN(Cc3ccc(Cl)cc3)CC2)c1,7.6%,6.1%,-2.8%,?,-13.7%,-1.8%,·,·
Cn1c(O)c(C=NC2CC(C)(C)NC(C)(C)C2)c(=O)n(C)c1=O,1.5%,·,8.9%,12.8%,4.1%,-2.6%,·,·
CCOC(=O)Cc1csc(-n2sc3ccccc3c2=O)n1,?,-7.3%,-3.4%,-6.6%,?,10.7µM*,?,?
O=C(CSc1ccccn1)Nc1cccc2ccccc12,-0.3%,-2.5%,12.3%,?,-4.6%,0.0%,·,·
Cc1ccc(Cn2nc(C(=O)Nc3ccc(Br)cc3)cc2C)cc1,10.5%,·,?,·,12.6%,10.0%,·,·
CN(C)c1ccc(NC(=S)c2ccc3ccccc3n2)cc1,1.9%,·,?,·,-12.3%,?,9.53µM*,9.53µM*
CCN1/C(=C/C=C/c2oc3ccc(-c4ccccc4)cc3[n+]2CC)Oc2ccc(-c3ccccc3)cc21,?,-5.9%,?,·,?,?,-27.1%,?
CC(=O)NC(C)c1ccc(Cl)c(Cl)c1 (centres undefined),-6.6%,3.0%,0.4%,-6.4%,-3.6%,?,21.3µM*,30.1µM*
O=C(NNc1ccccn1)c1ccccc1CC[N+](=O)[O-],2.1%,1.0%,?,12.5%[9.22 µM],5.3%,-0.7%,·,·
c1cc(CCN2CCCCC2)ccn1,·,-10.1%[7.66 µM],·,·,·,·,·,·
O=C(CCS(=O)(=O)c1ccc(Br)cc1)Nc1ccc(Br)cc1F,1.1%,2.5%,0.3%,5.8%,-11.0%,?,?,?

# Compound activity (PubChem BioAssay)
